Measurements: PubChem BioAssay AID1159580 (chemical genetic matrix, 2015)
Several values for one entry are separate records, joined by “and”; a condition that tells them apart may be missing. Equal values may be shown once. About 2,000 (36%) of roughly 5,500 compounds were called active. Another 18% or so got no clear call; they are omitted. Rule as the data show it: active = normalized growth mostly below about 0.91 (no sharp cut-off); inconclusive = no clear call, values can overlap the other calls; inactive = mostly above about 0.92. This is one part of the list.

Test: chemical genetic growth profiling, strain panel (AID 1159580);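 also: tested at 20 µM; growth read once vehicle control cultures reached saturation at 30 °C; 1 = growth at the plate median or of vehicle wells; lower values mean less growth of the strain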
Details: S. cerevisiae deletion strains, growth OD

Measured: normalized growth

CC[C@H]1OC(=O)[C@H](C)[C@@H](O[C@H]2C[C@@](C)(OC)[C@@H](O)[C@H](C)O2)[C@H](C)[C@@H](O[C@@H]2O[C@H](C)C[C@H](N(C)C)[C@H]2O)[C@](C)(O)C[C@@H](C)[C@@H]2N[C@@H](COCCOC)O[C@H]([C@H]2C)[C@]1(C)O
inactive: locus YAL021C, strain ccr4, stronger effect = lower value 0.991 | locus YAL026C, strain drs2, stronger effect = lower value 0.993 | locus YAL030W, strain snc1, stronger effect = lower value 0.999 | locus YBL061C, strain skt5, stronger effect = lower value 0.982 | locus YBR009C, strain hhf1, stronger effect = lower value 0.995 | locus YBR021W, strain FUR4, stronger effect = lower value 1.01 | locus YBR023C, strain chs3, stronger effect = lower value 0.993 | locus YBR171W, strain sec66, stronger effect = lower value 0.977 | locus YBR229C, strain ROT2, stronger effect = lower value 1.01 | locus YBR231C, strain swc5, stronger effect = lower value 0.992 | locus YBR279W, strain paf1, stronger effect = lower value 0.998 | locus YCL011C, strain gbp2, stronger effect = lower value 0.99 | locus YCL016C, strain dcc1, stronger effect = lower value 0.985 | locus YCL029C, strain bik1, stronger effect = lower value 1.01 | locus YCL061C, strain MRC1, stronger effect = lower value 0.982 | locus YCL069W, strain vba3, stronger effect = lower value 0.988 | locus YCR088W, strain abp1, stronger effect = lower value 0.999 | locus YDL005C, strain med2, stronger effect = lower value 0.978 | locus YDL035C, strain GPR1, stronger effect = lower value 1.01 | locus YDL040C, strain nat1, stronger effect = lower value 0.996 | locus YDL074C, strain BRE1, stronger effect = lower value 1.01 | locus YDL101C, strain DUN1, stronger effect = lower value 1.05 | locus YDL185W, strain tfp1, stronger effect = lower value 1 | locus YDL192W, strain arf1, stronger effect = lower value 1.01 | locus YDR001C, strain nth1, stronger effect = lower value 0.995 | locus YDR069C, strain doa4, stronger effect = lower value 0.995 | locus YDR101C, strain arx1, stronger effect = lower value 0.984 | locus YDR137W, strain rgp1, stronger effect = lower value 1 | locus YDR159W, strain sac3, stronger effect = lower value 0.985 | locus YDR162C, strain NBP2, stronger effect = lower value 1 | locus YDR195W, strain ref2 0.966 | locus YDR297W, strain sur2, stronger effect = lower value 1 | locus YDR318W, strain mcm21, stronger effect = lower value 1.01 | locus YDR334W, strain swr1, stronger effect = lower value 0.986 | locus YDR335W, strain msn5, stronger effect = lower value 0.998 | locus YDR388W, stronger effect = lower value 1.01 | locus YDR392W, strain spt3, stronger effect = lower value 0.989 | locus YDR502C, strain sam2, stronger effect = lower value 0.997 | locus YEL003W, strain gim4, stronger effect = lower value 1 | locus YEL037C, strain rad23, stronger effect = lower value 0.997 | locus YEL061C, strain CIN8 (second series), stronger effect = lower value 0.998 | locus YEL061C, strain CIN8, stronger effect = lower value 1.01 | locus YER015W, strain faa2, stronger effect = lower value 1 | locus YER016W, strain bim1, stronger effect = lower value 0.987 | locus YER110C, stronger effect = lower value 1.01 | locus YER111C, strain swi4, stronger effect = lower value 0.991 | locus YER155C, strain BEM2 (second series), stronger effect = lower value 0.999 | locus YER155C, strain BEM2, stronger effect = lower value 1.01 | locus YER167W, strain BCK2, stronger effect = lower value 1 | locus YFR010W, strain ubp6, stronger effect = lower value 0.988 | locus YGL078C, strain dbp3, stronger effect = lower value 1.01 | locus YGL167C, strain pmr1, stronger effect = lower value 0.991 | locus YGL173C, strain kem1, stronger effect = lower value 0.984 | locus YGL227W, strain vid30, stronger effect = lower value 0.99 | locus YGL240W, strain doc1, stronger effect = lower value 0.989 | locus YGL248W, strain PDE1, stronger effect = lower value 1.02 | locus YGL253W, strain hxk2, stronger effect = lower value 0.998 | locus YGR135W, strain pre9, stronger effect = lower value 1.04 | locus YGR252W, strain gcn5, stronger effect = lower value 0.991 | locus YHR013C, strain ard1, stronger effect = lower value 0.952 | locus YHR027C, strain rpn1, stronger effect = lower value 0.983 | locus YHR030C, strain SLT2, stronger effect = lower value 1 and 1.04 | locus YHR079C, strain IRE1 (second series), stronger effect = lower value 1.01 | locus YHR079C, strain IRE1, stronger effect = lower value 1.03 | locus YHR094C, strain hxt1, stronger effect = lower value 1.01 | locus YHR129C, strain ARP1, stronger effect = lower value 1.01 | locus YHR142W, strain chs7, stronger effect = lower value 0.997 | locus YHR200W, strain rpn10, stronger effect = lower value 1.01 | locus YIL066C, strain RNR3, stronger effect = lower value 1.01 | locus YIL073C, strain SPO22, stronger effect = lower value 1.06 | locus YIL125W, strain kgd1, stronger effect = lower value 1 | locus YIR030C, strain dcg1, stronger effect = lower value 1.02 | locus YJL092W, strain hpr5, stronger effect = lower value 0.991 | locus YJL095W, strain BCK1 (second series), stronger effect = lower value 0.982 | locus YJL095W, strain BCK1, stronger effect = lower value 1.06 and 1 | locus YJL115W, strain asf1, stronger effect = lower value 0.995 | locus YJL129C, strain trk1, stronger effect = lower value 1.01 | locus YJL134W, strain LCB3, stronger effect = lower value 1.01 | locus YJL154C, strain vps35, stronger effect = lower value 0.993 | locus YJL164C, strain tpk1, stronger effect = lower value 1 | locus YJL166W, strain qcr8, stronger effect = lower value 0.993 | locus YJL168C, strain set2, stronger effect = lower value 1 | locus YJL187C, strain SWE1 (second series), stronger effect = lower value 1.05 | locus YJL187C, strain SWE1, stronger effect = lower value 0.991 | locus YJR043C, strain POL32, stronger effect = lower value 0.989 | locus YJR066W, strain TOR1, stronger effect = lower value 0.982
